# Source: PubChem
# Compounds with a hit are over-represented: about 2% of the library has one in this group of screens.
# MBD2 inh: MBD2-methylated oligo binding inhibition. TR-FRET, MBD2 binding to methylated oligonucleotide. inhibition, % at 4.4 µM. 0.31% of 370,000 active; in the data active = inhibition above about 13%
# UHRF1 MBD2 ctr: human UHRF1 methylated DNA binding inhibitors. Q96T88. UHRF1 binding to methylated oligo, TR-FRET. inhibition, % at 4.4 µM. 0.75% of 370,000 active. AID 687016; in the data active = inhibition above about 21%;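 also: UHRF1 SRA domain binding a hemimethylated CpG hairpin DNA probe; 0% = median of test compound wells and 100% = reference inhibitor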
# Target sequence (Q96T88 whole entry, looked up, the tested form may be a part): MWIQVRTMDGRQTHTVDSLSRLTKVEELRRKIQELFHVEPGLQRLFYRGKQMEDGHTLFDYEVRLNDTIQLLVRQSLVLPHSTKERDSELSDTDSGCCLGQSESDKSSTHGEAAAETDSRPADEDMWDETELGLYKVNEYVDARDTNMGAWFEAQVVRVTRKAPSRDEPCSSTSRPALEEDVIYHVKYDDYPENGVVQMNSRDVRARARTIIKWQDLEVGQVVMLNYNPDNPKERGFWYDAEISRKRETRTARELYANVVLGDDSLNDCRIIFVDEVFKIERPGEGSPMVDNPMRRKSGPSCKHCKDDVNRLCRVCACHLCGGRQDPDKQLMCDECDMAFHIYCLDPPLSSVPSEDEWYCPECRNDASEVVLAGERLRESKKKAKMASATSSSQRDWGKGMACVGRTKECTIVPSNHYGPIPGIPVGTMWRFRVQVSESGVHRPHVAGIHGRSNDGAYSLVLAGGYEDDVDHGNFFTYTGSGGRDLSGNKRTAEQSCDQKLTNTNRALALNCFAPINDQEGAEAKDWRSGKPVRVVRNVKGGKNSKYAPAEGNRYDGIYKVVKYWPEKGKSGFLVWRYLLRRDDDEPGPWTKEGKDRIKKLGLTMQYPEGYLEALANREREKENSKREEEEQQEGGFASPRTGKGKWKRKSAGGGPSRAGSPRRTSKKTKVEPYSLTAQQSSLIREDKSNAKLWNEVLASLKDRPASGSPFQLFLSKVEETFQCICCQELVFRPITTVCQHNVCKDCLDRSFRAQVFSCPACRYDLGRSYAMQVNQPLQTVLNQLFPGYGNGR
# Rin1 Abl inh: blocks binding of human Rin1 to Abl. P00519+Q13671. TR-FRET Rin1/Abl binding, biochemical. inhibition, % at 7.35 µM. 0.4% of 360,000 active. AID 588664; in the data active = inhibition above about 5%, passing the limit was not always enough
# TCR-CD3 inh: human TCR-CD3 binding inhibition; TAMRA-labeled TCR probe fluorescence, biochemical; inhibition, % at 9.4 µM; 0.37% of 360,000 active; AID 651800; in the data active = inhibition above about 19%;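 also: recombinant mutant TCR 2C K166C tagged with TAMRA read by polarization; 0% = receptor in buffer alone and 100% = receptor with positive control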
# LEDGF integ inh: blocks HIV-1 LEDGF/p75-dependent DNA integration; inhibition, % at 3.7 µM; AID 743269; TR-FRET IN-LEDGF/p75 DNA integration, Eu/Cy5; 0.64% of 370,000 active;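 active = inhibition above the screen-wide mean plus 3 SD, cut at about 13% in these data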;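 also: signal is the Cy5 over europium emission ratio at 671 and 618 nm; 0% = plate median of compound wells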
# IN multimer up: activates HIV-1 integrase multimerization in LEDGF counter-screen; TR-FRET HIV-1 integrase multimerization, biochemical; 17% of 2,000 active; shares compounds with LEDGF integ inh; activation, % at 7.7 µM; in the data active = activation above about 8.9%
# TRFRET interf: counter-screen for LEDGF/p75 integration inhibitors: TR-FRET optical interference; shares compounds with LEDGF integ inh; TR-FRET optical interference counterscreen, HIV-1 IN multimerization; inhibition, % at 7.7 µM; 2,000 tested, under 10 active; AID 1053135;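 active = inhibition above the mean over all tested compounds plus 3 SD, which no compound reached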;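 also: 0% = integrase with antibodies and DMSO and 100% = antibodies without integrase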
# IN-LEDGF confirm: confirmation of HIV-1 LEDGF/p75-dependent integration inhibitors; 36% of 2,000 active; AID 1053136; inhibition, % at 3.7 µM; shares compounds with LEDGF integ inh; TR-FRET LEDGF/p75-dependent HIV-1 integration, biochemical; in the data active = inhibition above about 14%
# An asterisk follows results filed as active; . = no result shown.
SMILES,MBD2 inh,UHRF1 MBD2 ctr,Rin1 Abl inh,TCR-CD3 inh,LEDGF integ inh,IN multimer up,TRFRET interf,IN-LEDGF confirm
C=CC[C@H](CC(=O)N(CCO)Cc1ccccc1)C(=O)N[C@@H](C)COC(=O)[C@H](CC=C)CC(=O)OC(C)(C)C,-1.5,-2.2,0.9,5.9,-1.5,.,.,.
COc1ccccc1NS(=O)(=O)c1cc(NC(=O)C2CCCO2)ccc1C (stereo not drawn),-4.5,-0.9,2.8,-2.8,-6.1,.,.,.
Cc1ccc(S(=O)(=O)NN=C2CC3CCC2(C)C3(C)C)cc1 (stereo not drawn),2.2,-0.1,5.5,-4.5,17.1*,1.8,-9.0,-3.3
CCN(CC)c1ccc(/C=C(\C#N)C(N)=O)cc1,-7.7,-16.6,-9.4,2.6,-3.5,.,.,.
COCCNC(=S)N(C)[C@H]1C[C@H]2c3cc(-c4ccccc4)ccc3CCN2C(=O)[C@H]1[C@H](C)O,-1.3,-2.7,-3.3,-3.4,3.1,.,.,.
CC1=NN(c2ccc(N)cc2)C(=O)C1,-6.4,-1.4,5.4,10.9,2.2,.,.,.
Cc1cccc(/N=C/c2sc3ccccc3c2O)n1,-4.2,-0.1,-3.5,-16.0,49.8*,8.2,-41.0,-1.5
O=C(NCc1ccccc1)C1Nc2ccc(OC(F)(F)F)cc2C2C=CCC12 (stereo not drawn),-3.4,-1.8,2.8,-2.7,22.1*,0.6,-2.2,-8.0
Cc1c(F)cccc1NS(=O)(=O)c1ccc2c(c1)n(C)c(=O)c(=O)n2C,0.0,-1.6,2.5,4.3,0.1,.,.,.
N#CC1=C(N)Oc2cc(N)ccc2C1c1ccc(F)cc1 (stereo not drawn),-7.5,-3.6,-0.3,-5.8,23.2*,1.2,-6.2,0.7
CCc1nc(SCC(=O)N2CCc3ccccc32)c2oc3ccccc3c2n1,-4.9,0.2,-2.0,2.6,14.2*,0.5,-2.5,-0.6
CCOC(=O)CCc1c(C)n[nH]c1C,-4.1,2.7,0.9,-2.8,-2.1,.,.,.
Oc1ccc(-c2cn3c(n2)SCC3)cc1,-1.1,-0.9,4.1,-3.1,-2.8,.,.,.
COc1ccc(C2C(C#N)=C(N)Oc3cc(N)ccc32)cc1 (stereo not drawn),4.0,-3.4,-0.8,-4.7,18.5*,-1.0,5.0,-5.2
Cc1cc(C)c(C)c(S(=O)(=O)N2CCC(C(=O)NCc3cccs3)CC2)c1C,4.6,0.5,1.1,7.6,6.3,.,.,.
O=C(O)C1CCN(C(=O)c2ccccc2C(=O)N2CCC(C(=O)O)CC2)CC1,-7.0,-3.2,0.0,2.3,2.5,.,.,.
O=C1c2c(O)cc(O)cc2O[C@H](c2ccc(O)c(O)c2)[C@H]1O,-5.8,0.3,0.6,-3.9,22.6*,1.6,-8.2,12.1
Cc1ccccc1Nc1nnc(SCc2cc(=O)n3ccsc3n2)s1,-3.7,-2.8,2.3,4.2,2.8,.,.,.
CC(=O)N1CCC(N2CCN(c3ccccc3F)CC2)CC1,3.5,5.6,-5.7,2.1,40.5*,1.1,-5.5,-3.2
O=C(NC1CC1)c1sc2cc(F)ccc2c1Cl,-1.2,-0.7,-0.4,3.6,20.8*,0.3,-1.4,2.0
c1cc(CNCC2CCCO2)ccn1 (stereo not drawn),1.7,4.4,1.0,-0.3,1.6,.,.,.
Cc1cccc2nc(CSCc3ccco3)cn12,-0.5,5.2,0.8,4.8,16.2*,-2.0,10.2,13.3
O=C(N/C=C/c1ccco1)NCc1ccccc1,6.7,22.6*,3.4,1.7,27.7*,14.4*,-72.8,44.1*
CC(C)C[C@@H](CN1CCC[C@H]1CN1C(=O)C(=O)NC[C@@H]1Cc1ccc(O)cc1)N1C[C@H](Cc2ccc(O)cc2)N(CCc2ccccc2)C(=O)C1=O,3.2,2.9,.,-1.6,73.5*,3.2,-16.1,-10.1
CC(=C1N=C(c2ccccc2)OC1=O)c1cccs1,0.7,4.2,.,3.6,19.4*,0.0,0.0,-1.8
SMILES,MBD2 inh,UHRF1 MBD2 ctr,Rin1 Abl inh,TCR-CD3 inh,LEDGF integ inh,IN multimer up,TRFRET interf,IN-LEDGF confirm
COc1ccc(C(O)c2nc(-c3cnc4ccccc4c3)cs2)cc1 (stereo not drawn),-0.1,-1.7,-4.0,2.4,1.9,.,.,.
CCOC(=O)c1sc(NC(=O)Nc2ccccc2F)nc1C,3.0,3.2,-1.2,-8.8,-2.0,.,.,.
CNc1ccccc1C(=O)OC(C)C(=O)Nc1ccc(Cl)cn1 (stereo not drawn),0.6,3.0,1.0,-1.8,-7.2,.,.,.
CC(C)Nc1ncnc2c1ncn2[C@H]1CN(Cc2ccco2)C[C@@H](CO)O1,3.5,0.0,-2.7,3.2,2.9,.,.,.
C/C=C/c1ccccc1OCCCN1CCC(C(O)(c2ccccc2)c2ccccc2)CC1,-1.6,-0.9,.,.,5.9,.,.,.
COc1cc(C=Nn2c(-c3ccccc3F)n[nH]c2=S)ccc1OCc1ccccc1,0.9,0.4,.,.,0.7,.,.,.
C[C@H](O)[C@@H]1C(=O)N2CCc3c([nH]c4cccc(-c5ccccc5)c34)[C@@H]2C[C@@H]1N(C)C(=O)c1ccco1,-1.8,0.2,.,-0.9,-0.8,.,.,.
O=C(Nc1ccn(CCOC(=O)c2ccccc2)c(=O)n1)c1ccccc1,-6.4,-2.1,14.3,1.0,6.6,.,.,.
O=c1c2c(-c3ccco3)csc2nc(SCc2cn3cccnc3n2)n1-c1ccccc1,7.3,31.9*,-1.6,10.2,26.7*,1.7,-8.3,22.3*
CCOC(=O)c1c(C)oc2c1c(C=NCC1CCCO1)c(O)c1ccccc12 (stereo not drawn),-4.7,9.1,0.7,-7.0,16.9*,0.8,-2.9,-1.4
O=C(C1CCCCC1)N1C[C@H](n2cc(C3CC3)nn2)[C@@H](O)C[C@@H]1c1ccccc1,-5.6,-1.2,-1.2,-2.4,2.8,.,.,.
CNc1ccc(Br)cc(C(=O)/C=C/c2cccc(Cl)c2Cl)c1=O,-1.1,5.2,-0.5,6.7,14.8*,0.3,-1.4,20.6*
Cc1ccc(N2C(=O)N(CC(=O)Nc3cccc(C)c3C)C(=O)C2C)cc1 (stereo not drawn),-2.8,-1.0,3.4,6.4,14.9*,0.2,-0.8,-5.7
O=C(Cc1cccc(NC(=O)C2CCN(C(=O)C3CCC3)CC2)c1)Nc1cccc(C(=O)N2CCCC2)c1,1.3,-3.0,0.5,1.4,1.5,.,.,.
CCOC(=O)C(CC(=O)Nc1nc(C(C)=O)c(C)s1)C(C)c1ccccc1 (stereo not drawn),3.0,0.9,-6.6,-10.0,18.4*,1.0,-3.5,-5.1
CCCCCC/C(C=O)=C\c1ccccc1,0.8,0.2,3.5,6.7,-1.6,.,.,.
CC1(OC(=O)CCc2ccccc2)C(=O)C=C2C=C3CCCN3C=C2C1=O (stereo not drawn),-3.0,6.8,4.9,9.2,20.2*,0.6,-2.9,22.7*
